From PubChem
This is a sample that favours compounds with a hit; in the whole collection about 3.9% have one here.
PK Bst – Pyruvate Kinase; purified pyruvate kinase, luminescence ATP production; ribose 5-phosphate activator present at AC10; Potency, µM; hit rate 1.2% among 51,000; in the data active means potency below about 11 µM; inconclusive means mostly about 12 µM to 25 µM;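 the screen sought inhibitors and activators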
FLuc inh – qHTS Assay for Inhibitors of Firefly Luciferase; hit rate 2.2% among 72,000; purified firefly luciferase, luminescence, 8 min; AID 411, 2009; Luciferin 4-monooxygenase (Photinus pyralis), P08659; Potency, µM (top dose mostly 57.1 µM), hits mostly inhibitors; further: nearly all actives have a fitted effect of over 40% in size
Target sequence (P08659 whole entry, looked up): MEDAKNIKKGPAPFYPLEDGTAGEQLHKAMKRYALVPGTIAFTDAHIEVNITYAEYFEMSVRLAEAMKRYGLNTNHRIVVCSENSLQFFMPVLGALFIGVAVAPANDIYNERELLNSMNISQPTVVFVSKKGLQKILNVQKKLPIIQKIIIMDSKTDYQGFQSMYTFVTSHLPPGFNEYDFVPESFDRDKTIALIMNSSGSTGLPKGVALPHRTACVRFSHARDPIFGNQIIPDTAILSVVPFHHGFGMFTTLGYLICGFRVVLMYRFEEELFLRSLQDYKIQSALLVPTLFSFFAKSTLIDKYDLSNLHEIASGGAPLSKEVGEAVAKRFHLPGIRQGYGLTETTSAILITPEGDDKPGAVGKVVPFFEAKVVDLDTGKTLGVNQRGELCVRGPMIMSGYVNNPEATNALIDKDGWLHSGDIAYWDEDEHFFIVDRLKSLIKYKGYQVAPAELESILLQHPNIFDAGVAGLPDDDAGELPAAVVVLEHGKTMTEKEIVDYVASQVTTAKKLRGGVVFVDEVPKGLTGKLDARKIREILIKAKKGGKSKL
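Substrate buffer containing 10 uM ATP (pH 7.2 imidazole, Mg2+, KCl, detergent, BSA) is dispensed, compound pinned in, then luciferase/luciferin detector mix added. After 8 min at ambient temperature, light output is measured.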
ERK AVP block – qHTS Assay for Inhibitors of the ERK Signaling Pathway using a Homogeneous Screening Assay; HEK293-V1b, vasopressin-stimulated pERK AlphaScreen; Potency, µM (series often up to 57.5 µM), hits mostly inhibitors; hit rate 0.99% among 72,000; further: nearly all actives have a fitted effect of over 55% in size
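HEK293 cells stably expressing V1b receptor, preincubated 30 min at 37 °C with compound, then stimulated 5 min with 25 nM vasopressin. Phospho-ERK by AlphaScreen SureFire after 5 h RT; normalized to DMSO and vasopressin; AC50 by Hill fit.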
GBA activity – Glucocerebrosidase; Lysosomal acid glucosylceramidase (Homo sapiens), P04062; purified enzyme, resorufin glucoside fluorescence (screen aimed at inhibitors), 20 min; Potency, µM; hit rate 1.1% among 48,000; AID 360, 2006; in the data active means potency below about 15 µM; inconclusive means mostly about 16 µM to 33 µM;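 further: the screen sought inhibitors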
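Compounds titrated against 0.2 nM normal enzyme, 30 uM resorufin beta-D-glucopyranoside substrate, citrate/phosphate buffer with taurocholate and tween-20, pH 5.9. Reaction ran 20 min at room temperature; fluorescence (Ex 548/Em 600) gave AC50.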
Each line names hits and unclear results; the compound was inactive in the other large screens; ! = repeats disagree. Unless noted, the call rests on the fitted dose curve; in most records, active means well fitted curve in the direction sought with a large enough effect; inconclusive means small, poorly fitted or top-dose-only effect, or another doubt; inactive means no such curve, though single readings can be large; an effect the other way counts as inactive or inconclusive.

O=c1c(-c2ccc(Cl)cc2)nc2cnc(N3CCNCC3)nc2n1Cc1cccs1	ERK AVP block inconclusive (no result: PK Bst, GBA activity)
C=C(C)[C@H]1CC[C@]2(C(=O)O)CC[C@]3(C)[C@@H](CC[C@H]4[C@@]5(C)CC[C@@H](O)C(C)(C)[C@@H]5CC[C@@]43C)[C@H]12	none (no result: PK Bst, GBA activity)
N#C/C(=C\c1ccc(O)c(O)c1)C(=O)Nc1ccccc1	FLuc inh 25µM!, ERK AVP block inconclusive (no result: PK Bst, GBA activity)
CC(C)(C)n1ncc2c(=O)n(CC(=O)c3ccccc3)cnc21	none
CCc1cc2c(c(CC)n1)CCC(=O)N2Cc1ccc(-c2ccccc2-c2nn[nH]n2)cc1	FLuc inh 16µM, ERK AVP block inconclusive (no result: PK Bst, GBA activity)
O=C(Nc1cccc(F)c1)N1CC2(CCN(C(=O)c3ccncc3)CC2)C1	none (no result: PK Bst, GBA activity)
O=C1CN(Cc2ccccc2)C(=NCc2ccco2)S1	none
N#Cc1cccc(-c2cc(NCc3cccnc3)ncn2)c1	none (no result: PK Bst, GBA activity)
Cc1cccc(NC(=O)c2cc3ccccc3o2)c1	PK Bst inconclusive, FLuc inh 13µM
Cn1c(NC(=O)c2cc(-c3ccc4c(c3)OCO4)nc3ccccc23)cc(=O)n(C)c1=O	PK Bst 4.05, FLuc inh 2.51µM
Cn1cccc1C(=O)N1CCC[C@@]2(CCN(C(c3ccccc3)c3ccccc3)C2)C1	none (no result: PK Bst, GBA activity)
CC(=O)Nc1cccc(NC(=O)Nc2ccc(C(C)=O)cc2)c1	FLuc inh 13µM
Cc1nnc(SCCC(=O)Nc2nc(-c3ccccc3)ns2)s1	ERK AVP block 31.6µM
O=S(=O)(c1ccccc1)N1CCC2(CCCN(Cc3ccccc3)C2)CC1	none (no result: PK Bst, GBA activity)
C=C(C)CSC1=C(C#N)C(c2ccccc2Cl)CC(=O)N1 (centres undefined)	ERK AVP block 20µM (no result: PK Bst, GBA activity)
COc1ccc(OC)c2[nH]c(=O)c(CCNC(C)=O)cc12	none (no result: PK Bst, ERK AVP block, GBA activity)
CC(=O)c1cccc(NC(=O)Nc2ccc(C(=O)N3CCCC3)cc2)c1	FLuc inh 2.5µM (no result: PK Bst)
Nc1n[nH]c(-c2ccccc2)c1-c1ccccc1	ERK AVP block inconclusive (no result: PK Bst, GBA activity)
CC(=O)OC(C(=O)c1ccccc1)c1ccccc1 (centres undefined)	none (no result: PK Bst, FLuc inh, GBA activity)
CCC(=O)OCC(=O)[C@@]1(OC(=O)CC)[C@H](C)C[C@@H]2[C@@H]3[C@H]([C@@H](O)C[C@@]21C)[C@]1(C)C=CC(=O)C=C1C[C@@H]3Cl	none (no result: PK Bst, GBA activity)
COc1cccc(OC)c1OCCNC[C@@H]1CSc2ccccc2O1	none (no result: PK Bst, GBA activity)
COCc1cc(=O)[nH]c(Nc2nc3ccccc3o2)n1	none (no result: ERK AVP block, GBA activity)
CCC(=O)Nc1cc(C)c(NC(=O)c2ccco2)cn1	none
CC(C)(C)n1ncc2c(=O)n(CC(=O)NCc3ccc(F)cc3)cnc21	FLuc inh 20µM (no result: PK Bst)
O=c1cnc2cnc(N3CCNCC3)nc2n1Cc1cccs1	none (no result: PK Bst, GBA activity)
CCOC(=O)c1c(C)nc(-c2ccccc2)nc1N	FLuc inh 25µM
Cn1c(-c2ccc(Br)o2)nc2cc(Br)ccc21	FLuc inh 6.3µM, ERK AVP block inconclusive (no result: PK Bst)
CCC(=O)Nc1cccc(-c2nc3ccccc3o2)c1	none (no result: PK Bst)
CC(C)(C)c1ccc(C(=O)Nc2nonc2-c2nc3ccccc3[nH]2)cc1	GBA activity 2.4
Cc1noc(NS(=O)(=O)c2ccc(NC(=O)COc3ccc(Cl)cc3Cl)cc2)c1C	ERK AVP block 2.51µM (no result: PK Bst, GBA activity)
O=C1[C@H]2[C@H]3[C@H](O)[C@H](O)C/C(=N/OC[C@@H](O)COCc4ccco4)[C@@H]3CC[C@@H]2C(=O)N1Cc1ccccc1	none (no result: PK Bst, GBA activity)
Clc1ccccc1-c1nc(-c2ccccc2)n[nH]1	FLuc inh 16µM
O=Nc1ccc2oc(=O)ccc2c1	ERK AVP block inconclusive (no result: PK Bst, GBA activity)
CCCCn1c2nc3ccccc3nc2c2c(=O)n(CCC)cnc21	GBA activity 5
c1ccc(CN2CCN(c3nc(-c4ccccc4)nc(-n4ccnc4)n3)CC2)cc1	PK Bst 4.4 (no result: GBA activity)
COc1ccc2[nH]c3nc(SCc4nnc(-c5ccccc5)o4)nnc3c2c1	none
c1ccc(N(c2ccccc2)c2nc(N3CCCC3)nc(-n3ccnc3)n2)cc1	none (no result: GBA activity)
COc1ccc(OCc2nnc3n2N=C(c2ccc(C)cc2)CS3)cc1	none (no result: PK Bst, GBA activity)
CC1CCc2c(sc3nc(SCC(=O)NCc4ccco4)nc(N)c23)C1 (centres undefined)	FLuc inh 13µM
CCC(=O)Nc1cccc(NC(=O)c2cc3ccccc3o2)c1	FLuc inh 4µM (no result: PK Bst, GBA activity)
c1ccc2c(N3CCNCC3)nc(-c3ccc4c(c3)OCO4)nc2c1	none (no result: PK Bst, GBA activity)
CCn1c(=O)cc(OCC(=O)Nc2ccc(Cl)cn2)c2ccccc21	none
O=C(Nc1nc(-c2nc3ccccc3s2)cs1)C1CC1	FLuc inh 5µM (no result: PK Bst, ERK AVP block, GBA activity)
Cc1noc(C)c1-c1cc(N2CCNCC2)ncn1	none (no result: PK Bst, GBA activity)
COc1ccc(C(=O)N2CCN(C(=O)c3cc(OC)c(OC)c(OC)c3)CC2)cc1	none
COC(=O)c1ccc(C(NC(=O)OCc2ccccc2)/C(I)=C/[C@@H](C)C(=O)NCc2ccncc2)cc1 (some centres undefined)	none (no result: PK Bst, FLuc inh, GBA activity)
CN(C(=O)c1ccccc1C(=O)O)C1CC(C)(C)NC(C)(C)C1	none (no result: PK Bst, ERK AVP block, GBA activity)
